Data as given in PubChem BioAssay AID875 (National Center for Advancing Translational Sciences (NCATS), 2007).
Hit rate of the full screen: of about 75,000 compounds, about 35 (0.05%) were called active. Where a call stands in place of a potency, no number is given. Many of the other results were omitted from the sample, so actives are more common in it than they were. A number with no mark means an inactive call. Calls follow the shape of the dose curve; as a rule, active = well fitted inhibition curve with a large enough effect; inconclusive = small, poorly fitted or top-dose-only effect; inactive = no such curve, though single readings can be large or run the other way.

molecular target: Breast cancer type 1 susceptibility protein (Homo sapiens) (UniProt P38398); assay: qHTS Assay for Inhibitors of BRCT-Phosphoprotein Interaction (Green Fluorophore); conditions: BRCA1 BRCT-phosphopeptide binding, green fluorescence polarization; series mostly up to 76.9 µM
Sequence (P38398 whole entry, looked up): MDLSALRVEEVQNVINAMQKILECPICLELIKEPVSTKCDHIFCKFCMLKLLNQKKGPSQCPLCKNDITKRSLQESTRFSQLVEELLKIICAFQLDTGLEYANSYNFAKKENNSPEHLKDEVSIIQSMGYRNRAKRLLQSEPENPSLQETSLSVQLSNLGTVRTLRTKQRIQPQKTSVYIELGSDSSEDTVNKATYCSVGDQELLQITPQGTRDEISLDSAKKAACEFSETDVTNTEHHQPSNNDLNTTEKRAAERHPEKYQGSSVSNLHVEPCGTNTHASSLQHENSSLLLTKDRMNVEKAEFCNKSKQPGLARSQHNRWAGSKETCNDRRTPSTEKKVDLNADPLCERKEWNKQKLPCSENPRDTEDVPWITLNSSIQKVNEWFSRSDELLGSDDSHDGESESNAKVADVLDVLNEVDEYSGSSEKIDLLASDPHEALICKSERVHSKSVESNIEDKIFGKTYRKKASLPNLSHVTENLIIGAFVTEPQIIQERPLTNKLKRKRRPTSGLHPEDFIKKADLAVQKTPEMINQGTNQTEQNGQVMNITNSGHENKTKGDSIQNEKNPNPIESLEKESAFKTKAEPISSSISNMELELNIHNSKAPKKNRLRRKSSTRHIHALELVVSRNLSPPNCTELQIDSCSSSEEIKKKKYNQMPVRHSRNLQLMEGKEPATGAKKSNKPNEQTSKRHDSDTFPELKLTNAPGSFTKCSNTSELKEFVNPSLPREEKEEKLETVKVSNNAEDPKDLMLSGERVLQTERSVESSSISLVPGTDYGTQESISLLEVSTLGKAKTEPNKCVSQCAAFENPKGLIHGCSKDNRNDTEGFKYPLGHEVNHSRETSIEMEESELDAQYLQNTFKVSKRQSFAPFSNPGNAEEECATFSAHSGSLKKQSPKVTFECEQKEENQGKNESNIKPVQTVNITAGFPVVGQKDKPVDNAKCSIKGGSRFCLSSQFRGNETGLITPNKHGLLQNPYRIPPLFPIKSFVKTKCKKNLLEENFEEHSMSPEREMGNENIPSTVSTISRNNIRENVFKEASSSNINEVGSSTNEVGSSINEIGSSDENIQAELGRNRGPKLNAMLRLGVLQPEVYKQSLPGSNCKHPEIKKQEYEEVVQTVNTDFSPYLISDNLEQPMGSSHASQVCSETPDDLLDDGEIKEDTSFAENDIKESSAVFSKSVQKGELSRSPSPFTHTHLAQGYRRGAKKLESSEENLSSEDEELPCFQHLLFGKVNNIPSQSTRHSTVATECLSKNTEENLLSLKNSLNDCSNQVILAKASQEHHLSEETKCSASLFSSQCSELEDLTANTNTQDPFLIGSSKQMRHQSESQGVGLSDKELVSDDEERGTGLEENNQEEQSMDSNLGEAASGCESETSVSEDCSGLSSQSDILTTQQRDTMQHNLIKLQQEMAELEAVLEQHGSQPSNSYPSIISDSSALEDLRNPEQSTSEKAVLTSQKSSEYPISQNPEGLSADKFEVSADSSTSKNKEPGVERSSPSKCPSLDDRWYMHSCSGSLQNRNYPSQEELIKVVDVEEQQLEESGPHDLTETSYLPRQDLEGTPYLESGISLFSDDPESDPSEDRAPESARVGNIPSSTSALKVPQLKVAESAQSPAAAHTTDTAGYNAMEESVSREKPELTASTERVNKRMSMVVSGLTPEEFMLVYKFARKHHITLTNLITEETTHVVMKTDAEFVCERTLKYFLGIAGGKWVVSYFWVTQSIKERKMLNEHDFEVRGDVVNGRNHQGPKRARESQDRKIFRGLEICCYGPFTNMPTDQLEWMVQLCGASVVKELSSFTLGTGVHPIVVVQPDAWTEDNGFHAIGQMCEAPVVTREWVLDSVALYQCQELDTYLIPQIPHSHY
Method: NIH Molecular Libraries Screening Centers Network [MLSCN]
NIH Chemical Genomics Center [NCGC]
PI Name: Natarajan, Amarnath; University of Texas
A complex of BRCT (C-terminal portion of BRCA1, MW ~35 kDa, His-tagged) and fluorescently labeled pBACH1 phosphorylated 10 aa peptide fragment of BACH1, a helicase implicated in DNA repair, is incubated with library members. Inhibitors of BRCT-pBACH1 binding are detected by a decrease in the fluorescence polarization (FP) of the fluorophore. In order to minimize the effect of fluorescence artifacts and to increase the overall robustness of the screen, the compound library members were incubated in separate reactions with fluorescein labeled probe-protein complexes. Protein and labeled probes were supplied by Dr. Amarnath Natarajan, Department of Pharmacology and Toxicology, University of Texas Medical Branch Galveston, TX.
Assay Buffer: 16mM Na2HPO4, 4 mM NaH2PO4, 150 mM NaCl, 1 mM EDTA, 1 mM DTT, 0.02% NaN3, and 0.01% Tween 20 at pH 7.3.
100 nM labeled decapeptide/250 nM protein in columns 1, 2, 5 - 48. Titration of unlabeled decapeptide control (from 10 mM, then 1:2 dilution in duplicate) pin-transferred to column 2, rows 1 to 16. Column 1 is neutral.
Three uL of reagents were dispensed to 1536-well Greiner black solid-bottom plates. Compounds and controls (23 nL) were transferred
via Kalypsys PinTool. The plates were incubated for 12 min at room temperature, and then read on ViewLux (Perkin-Elmer) High throughput CCD imager using FITC for the fluorescein-labeled decapeptide probe polarization filter sets. During dispense, reagent bottles were kept submerged into 4 deg C water bath and all liquid lines were covered with aluminum foil to minimize probe and protein degradation. All screening operations were performed on a Kalypsys robotic system (Kalypsys, Inc., San Diego, CA) containing one RX-130 and two RX-90 anthropomorphic robotic arms. The timing and order of assay plates passing through the screening system were adjusted such that each compound library plate was assayed against the fluorescein- and rhodamine-labeled assay systems at immediately adjacent time points.
Potency is read from the fitted curve at half-maximal effect.

SMILES	activity change, negative = inhibition	Potency
Cc1c2cnn(-c3ccccc3)c(=O)c2c(C)n1CCCC(=O)N1CCN(C)CC1	inactive	–
CCSc1nc2c(c(=O)[nH]1)C(c1cccnc1)C(C(=O)OC(C)C)=C(C)N2 (stereo not drawn)	inactive	–
Cn1c(N)c(C(=O)COC(=O)c2cc(C(F)(F)F)nc3c(C(F)(F)F)cccc23)c(=O)n(C)c1=O	inactive	–
Cn1cnc2c1c(=O)n(Cc1c(Cl)cccc1Cl)c(=O)n2C	inactive	–
CC(C)NC(=O)N1CC[C@@]2(CCCN(C(=O)c3cccc(F)c3)C2)C1	inactive	–
FC(F)(F)c1ccc(CN2C[C@@H]3C(c4ccccc4)C4(c5ccccc5)CC3(C4)[C@H]2c2ccccc2)cc1 (stereo partly drawn)	inactive	–
CC(=O)c1sc2nc(SCC(=O)N3CCCCC3)[nH]c(=O)c2c1C	inactive	–
COC(=O)[C@@H]1C[C@@]2(O)[C@H](O)[C@H](O)[C@H](O)C[C@H]2N1Cc1ccc(C(C)(C)C)cc1	inactive	–
O=[n+]1c2c(n([O-])c3cc(Br)ccc31)CCC2	inactive	–
COc1cccc(CNC(=O)C2CCN(S(=O)(=O)c3cccc4cccnc34)CC2)c1	inactive	–
CCOC(=O)C1=C(CNC2CCCCC2)NC(=O)NC1c1cc(C)ccc1C (stereo not drawn)	inactive	–
Cc1cc(C)c(C#N)c(SCS(=O)c2ccc(C(C)(C)C)cc2)n1 (stereo not drawn)	inactive	–
O=C(c1cnccn1)N1CCC2(CCN(Cc3cc(C(F)(F)F)cc(C(F)(F)F)c3)CC2)CC1	inactive	–
COc1cc([C@H]2c3cc4c(cc3[C@@H](O[C@@H]3O[C@H]5CO[C@@H](C)O[C@]5(O)C[C@H]3O)[C@@H]3COC(=O)[C@H]23)OCO4)cc(OC)c1O	inactive	–
CCOC(=O)/C=c1\s/c(=C\c2ccccc2OC)c(=O)n1CC(=O)N1CCOCC1	inactive	–
CCN1C(=O)c2cccc3c(N)ccc1c23	inactive	–
Cc1cc(N=CC2=C(O)CCCC2=O)no1	inactive	–
c1csc(-c2cn3c(n2)SCC3)c1	inactive	–
Cc1c(S(=O)(=O)O)oc2c1C(=O)C(=O)c1c-2ccc2c1CCCC2(C)C	–	31.6 µM (active)
Cc1ccc(S(=O)(=O)C(C#N)c2nc3ccccc3nc2N2CCCC2)cc1C (stereo not drawn)	inactive	–
O=C(O)[C@H](CCc1ccccn1)c1ccccc1	0.305% [at 15.4 µM]	–
O=S(=O)(/C=C/c1ccccc1)NCCc1ccccn1	inactive	–
COc1ccc(-c2nc3cnc(OC)nc3n(Cc3ccc(F)cc3)c2=O)cc1	inactive	–
O=C(c1c(Cl)nc2sccn12)N1CCCc2ccccc21	inactive	–
COC(=O)[C@@H]1C[C@H]2CC[C@H](O)C[C@H]2N1Cc1ccc(N2CCN(C)CC2)cc1	inactive	–
COc1ccc(S(=O)(=O)NC(CC(=O)NCc2ccccc2OC)c2ccco2)cc1 (stereo not drawn)	inactive	–

SMILES	activity change, negative = inhibition	Potency
c1ccc(-c2noc(-c3cccs3)n2)nc1	inactive	–
CCC1=C(OC(=O)N(CC)CC)N2C(=O)OC(=NCC3CC3)[C@]2(C)[C@H]2C1=CC[C@H]1C(=O)N(CC(=O)OC)C(=O)[C@H]12	inactive	–
Cn1c(SCC(=O)Nc2cccc(NC(=O)c3cccs3)c2)nnc1-c1ccncc1	inactive	–
Fc1ccc(-c2ccc(-c3nn4c(-c5ccco5)nnc4s3)o2)cc1	inactive	–
CC1(C)OC2CC(=O)OC[C@@]23C1CC(=O)[C@]1(C)C3CC[C@@]2(C)C(c3ccoc3)OC(=O)C3O[C@@]321 (stereo partly drawn)	inactive	–
Cc1cc(/C=N/n2cnnc2)c(C)n1-c1cccc(C(=O)O)c1	inactive	–
Cc1cc(NC(=O)COC(=O)c2ccc(F)c(S(=O)(=O)N3CCOCC3)c2)no1	inactive	–
Nc1ccc2c3c(cccc13)C(=O)NC2=O	–	12.6 µM (active)
Cc1n[nH]c(C)c1S(=O)(=O)N1CCCC(C(=O)NCC2COc3ccccc3O2)C1 (stereo not drawn)	inactive	–
CC(=O)NC1CC2CCCC(C1)N2CC(=O)Nc1ccccc1 (stereo not drawn)	inactive	–
CCOc1ccc(NC(=O)Nc2cc(C)ccc2OC)cc1	inactive	–
CC(=O)N(Cc1cccs1)C1CCOC(C)(C)C1 (stereo not drawn)	inactive	–
CCc1c(C)nc2cc(-c3cccs3)[nH]n2c1=O	inactive	–
C/C(O)=C\c1nc(=O)c2c(C)cc(C)nc2n1-c1ccccc1	inactive	–
O=c1c(O)c(-c2ccc(O)cc2)oc2ccccc12	-3.22% [at 3.08 µM]	–
Cc1c(S(=O)(=O)O)ccc(N=Nc2c(O)c(C(=O)O)cc3ccccc23)c1Cl	-3.5% [at 15.4 µM]	–
C(=C\c1ccccc1)/CSc1nnc(-c2cccnc2)n1Cc1ccco1	inactive	–
Cn1c(=O)c2c(ncn2CC(=O)N2CCN(c3ccccc3)CC2)n(C)c1=O	inactive	–
CCOc1ccc(C2C(C(=O)O)c3ccccc3C(=O)N2CCN2CCOCC2)cc1 (stereo not drawn)	inactive	–
O=C(Nc1cccc2c1CCCC2)C1CCN(C(=O)NC2CCCCC2)CC1	inactive	–
Cc1cnc(CNc2cc(-c3c(C)noc3C)ncn2)cn1	inactive	–
O=c1c2c(nc3n1CCCCC3)sc1c(O)cccc12	inactive	–
CCOC(=O)c1cc2n(c1N)-c1ccccc1C2=O	–	15.8 µM (active)
O=C(COc1ccc(S(=O)(=O)NCCc2ccccc2)cc1)N1CCCC1	inactive	–
CCc1c(C)nc(N)n2c(SCC(=O)N3CCN(c4ccccc4)CC3)nnc12	inactive	–
COc1ccc(-c2nnco2)cc1OC	inactive	–

SMILES	activity change, negative = inhibition	Potency
OCc1n[nH]c(CO)n1	inactive	–
CCC(=O)c1ccc(OCC(O)CN2CCN(c3cccc(C(F)(F)F)c3)CC2)cc1 (stereo not drawn)	inactive	–
Cc1ccc(C)c(N2CCN(S(=O)(=O)c3ccc4c(c3)oc(=O)n4C)CC2)c1	inactive	–
Cc1cc(C)cc(OCc2nnc(SCC(=O)OC3CCCCC3)o2)c1	inactive	–
CCCc1nc2ccccc2c(=O)n1/N=C/c1ccc(O)c(O)c1	inactive	–
O=C(CC1NCCNC1=O)Nc1ccc(Oc2ccccc2)cc1 (stereo not drawn)	inactive	–
COCCN(C(=O)CCC(=O)Nc1ccccn1)C(C(=O)NCCC(C)C)c1ccc(OC)cc1 (stereo not drawn)	inactive	–
CC(=O)O[C@]1(C(C)=O)CC[C@@H]2[C@@H]3C=C(C)C4=CC(=O)CC[C@@]4(C)[C@H]3CC[C@]21C	inactive	–
Cc1cccc2c3c(ccc12)C1=C(C(=O)C3=O)C(C)CO1 (stereo not drawn)	inactive	–
O=C(NCCCN1CCOCC1)c1cc(-c2ccc(Cl)cc2)on1	inactive	–
COc1ccccc1-c1nc(NCc2cccs2)c2ccccc2n1	inactive	–
COc1ccc(C2C3=C(CC(C)(C)CC3=O)Oc3ncn4nc(-c5cccnc5)nc4c32)cc1OC (stereo not drawn)	inactive	–
CCOC(=O)Nc1ccccc1N1C(=O)c2ccccc2C1=O	inactive	–
CCCn1c(=O)c2[nH]c(C3CCCC3)nc2n(CCC)c1=O	inactive	–
CSCCC1NC2(C(=O)Nc3ccc(Cl)cc32)[C@@H]2C(=O)N(C3CCCC3)C(=O)[C@H]12 (stereo partly drawn)	inactive	–
O=C(c1cc(C(F)(F)F)cc(C(F)(F)F)c1)N1CCC2(CCCN(Cc3ccncc3)C2)CC1	inactive	–
COCc1nc2ccccc2n1Cc1ccccc1Br	inactive	–
COc1ccc2c(c1)C=CC1(O2)N(CCO)c2ccccc2C1(C)C (stereo not drawn)	inactive	–
COc1ccc(Cl)cc1S(=O)(=O)N1CCN(CC(=O)C(C)(C)C)CC1	inactive	–
Cc1csc(-c2nc3ccccc3n2C)n1	inactive	–
CC1CCCCC1NC(=O)CSc1nnc(N)s1 (stereo not drawn)	inactive	–
COc1ccc(OC)c(CN2C(=O)CCC2(C)C(=O)NC2CCCCCC2)c1 (stereo not drawn)	inactive	–
CS(=O)(=O)c1ccc2nc(NC(=O)C3C4C=CC(C4)C3C(=O)O)sc2c1 (stereo not drawn)	inactive	–
Cc1ccc(OS(=O)Nc2cccc3nccnc23)cc1 (stereo not drawn)	inactive	–
CCCCCn1c(SCCC(C)C)nc2c1c(=O)[nH]c(=O)n2C	inactive	–
Cc1nc(C)c(C(=O)Nc2cccc(C)c2C)o1	inactive	–

SMILES	activity change, negative = inhibition	Potency
O=C(c1csnn1)N1CCC[C@@]2(CCN(Cc3nccs3)C2)C1	inactive	–
CC1=C(C(=O)Nc2ccccc2)C(c2cccs2)C(C#N)=C(SCC#N)N1 (stereo not drawn)	inactive	–
CCC1=C(OC(=O)N(CC)CC)N2C(=O)OC(=NCCc3c[nH]c4ccccc34)[C@]2(C)[C@H]2C1=CC[C@H]1C(=O)N(CC)C(=O)[C@H]12	inactive	–
COC(=O)Nc1ccc(S(=O)(=O)N(C)CC(F)(F)C(F)F)cc1	inactive	–
FC(F)(F)c1cc(-c2cccs2)nc(NCc2ccco2)n1	inactive	–
Cc1cc(NCc2ccco2)n2c(nc3ccccc32)c1C#N	inactive	–
Cn1nc(-c2ccc(N3CCOCC3)c(NC(=O)c3ccccc3)c2)c2ccccc2c1=O	inactive	–
O=c1[nH]nc(CSCc2ccccc2Cl)[nH]1	inactive	–
CCc1nc(Nc2ccc3nccnc3c2)c2oc3ccccc3c2n1	inactive	–
O=C1NC(c2ccncc2)Nc2sc3c(c21)CCCC3 (stereo not drawn)	inactive	–
COc1ccc(NC(=O)CSc2nnc(-c3cccs3)n2Cc2ccco2)cc1OC	inactive	–
COC(=O)[C@@H]1C[C@@]2(O)[C@@H](O)[C@@H](O)[C@@H](O)C[C@H]2N1Cc1ccc(C)s1	inactive	–
Cc1occc1C(=O)Nc1cccc(Cn2cccn2)c1	inactive	–
CCC/C(O)=C1\C(=O)CC(C)(C)CC1=Nc1ccccc1OC	inactive	–
Cc1c(C(=O)CN2CCOCC2)[nH]c2ccccc12	inactive	–
CCOC(=O)C1C(=O)OC2(CCCC2)C1C(=O)OCC (stereo not drawn)	inactive	–
O=C(NCc1ccc(Cl)cc1)c1cc2c(nc3sccn32)s1	inactive	–
COc1ccc(-n2c(SCC(=O)OC(C)C)nnc2-c2ccccn2)cc1	inactive	–
COc1cc2c(cc1O)C(SC)=NC(C)(C)C2	inactive	–
CCSc1ncnc2c(C#N)c3n(c12)CCCCC3	inactive	–
Cc1cccc(-c2cc(=O)c3cc(C)ccc3o2)c1	inactive	–
Cc1ccc2nc(NC3=NCN(CCc4ccccc4)CN3)nc(C)c2c1	inactive	–
Cc1ccc(S(=O)(=O)NC(=O)NN2C[C@H]3CCC[C@@H]3C2)cc1	inactive	–
CC1CCN(c2nc3c(c(=O)[nH]c(=O)n3C)n2CCCc2ccccc2)CC1	inactive	–
O=C(CN1C(=O)CSc2ncccc21)N1CCOCC1	inactive	–
